# Source: PubChem BioAssay (Tox21)
# Records with an inconclusive call do not appear. A number with no mark means an inactive call. The source made the active and inactive calls. Calls come from the whole dose curve.
# Target: Beta-2 adrenergic receptor (Homo sapiens) (UniProt P07550)
# Assay: Adrenergic beta2 receptor (ADRB2) small molecule agonists, cell-based qHTS assay (AID 1963593); note: potency is the fitted concentration of half-maximal effect;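 for activation: CHO cells stably overexpressing human ADRB2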
# Conditions: CHO-ADRB2 cells, cAMP HTRF, 30 min; series mostly up to 92.4 µM; activation: at the top concentration
# Summary of the method: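 CHO cells stably over-expressing ADRB2 were plated overnight at 37C, then dosed with compounds plus a stimulation mix containing 100uM IBMX and 25uM Ro-20-1724 for 0.5hr at room temperature. cAMP was measured by HTRF competition, 1hr.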
# % is set by controls: 0 for no effect and ±100 for the full control effect.
# Beta-2 adrenergic receptor (Homo sapiens), sequence (P07550 whole entry, looked up): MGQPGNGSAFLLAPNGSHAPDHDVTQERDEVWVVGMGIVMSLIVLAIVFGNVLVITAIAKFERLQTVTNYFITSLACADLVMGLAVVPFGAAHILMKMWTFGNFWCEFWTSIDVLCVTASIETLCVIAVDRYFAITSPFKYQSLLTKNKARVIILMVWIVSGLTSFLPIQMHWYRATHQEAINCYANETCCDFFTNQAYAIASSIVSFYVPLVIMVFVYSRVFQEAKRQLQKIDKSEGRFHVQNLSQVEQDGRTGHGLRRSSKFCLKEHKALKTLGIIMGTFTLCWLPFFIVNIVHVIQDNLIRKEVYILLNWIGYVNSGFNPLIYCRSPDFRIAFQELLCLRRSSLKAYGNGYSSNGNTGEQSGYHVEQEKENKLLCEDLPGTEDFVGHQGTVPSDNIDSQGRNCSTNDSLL
SMILES,activation [%],Potency
CCC(C)(C#N)N=NC(C)(C#N)CC (stereo not drawn),6.69,–
c1nc[nH]n1,–,inactive
c1ccc(Nc2ccc3ccccc3c2)cc1,-29.5,–
CCOP(=O)(OCC)OP(=O)(OCC)OCC,18.6,–
Clc1ccccc1Cl,10.8,–
CC(C)Nc1nc(Cl)nc(NC(C)C)n1,-2.42,–
CC(C)OS(C)(=O)=O,4.01,–
CC(=O)[O][Hg][c]1ccccc1,–,4.73 µM (active)
CCCCCCCCCl,–,inactive
C#CCOS(=O)OC1CCCCC1Oc1ccc(C(C)(C)C)cc1 (stereo not drawn),2.11,–
O=S(=O)(O)OOS(=O)(=O)O,–,inactive
CCCCCON=O,-1.37,–
FC(F)(F)c1ccc(Cl)cc1,20.8,–
COP(=S)(OC)Oc1ccc([N+](=O)[O-])cc1,23.9,–
CCCCCCCCC(=O)NCc1ccc(O)c(OC)c1,–,inactive
COc1c(C(C)(C)C)cc([N+](=O)[O-])c(C)c1[N+](=O)[O-],5.86,–
Cc1ccc(N)cc1,–,inactive
CCCCCCCCCCCCCCCC[N+](C)(C)C,–,inactive
CCc1cnc(C2=NC(C)(C(C)C)C(=O)N2)c(C(=O)O)c1 (stereo not drawn),-30.7,–
CCCCCBr,5.33,–
CCOP(=O)(O)OCC (tested in a mixture with another compound),24.8,–
CCCCNC(=O)n1c(NC(=O)OC)nc2ccccc21,–,inactive
CCCCCCCCCCCC(=O)O,–,inactive

# Target: D(2) dopamine receptor (Homo sapiens) (UniProt P14416)
# Sequence (P14416 whole entry, looked up): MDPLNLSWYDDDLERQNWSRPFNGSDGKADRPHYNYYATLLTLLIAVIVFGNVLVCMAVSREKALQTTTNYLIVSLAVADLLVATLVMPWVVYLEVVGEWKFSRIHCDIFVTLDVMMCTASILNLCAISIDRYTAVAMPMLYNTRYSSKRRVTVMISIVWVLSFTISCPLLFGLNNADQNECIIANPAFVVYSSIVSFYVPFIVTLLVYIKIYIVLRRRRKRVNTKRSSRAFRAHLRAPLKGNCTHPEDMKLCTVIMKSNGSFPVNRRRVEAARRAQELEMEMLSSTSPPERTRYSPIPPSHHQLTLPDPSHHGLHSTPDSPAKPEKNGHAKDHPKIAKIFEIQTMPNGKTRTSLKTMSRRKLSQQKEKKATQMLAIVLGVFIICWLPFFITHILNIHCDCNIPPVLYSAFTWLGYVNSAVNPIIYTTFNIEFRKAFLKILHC
# Assay: Dopamine D2 receptor (DRD2) small molecule agonists, cell-based qHTS assay (AID 1963594); note: nearly all actives have a fitted effect of over 35% in size
# Conditions: HEK293-DRD2 cAMP HTRF, agonist mode, 30 min; series mostly up to 92.4 µM; activation: at the top concentration
# Summary of the method: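 HEK293 cells stably expressing human DRD2, pre-treated with PDE inhibitor Ro20-1724 (0.1 mM final) and compound 10 min at room temperature, then stimulated with NKH477 (200nM […]) for 30 min. cAMP read by HTRF (665/620 nm).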
SMILES,activation [%],Potency
C=CC=O,-0.17,–
CCC(C)(C#N)N=NC(C)(C#N)CC (stereo not drawn),8.73,–
c1nc[nH]n1,–,inactive
c1ccc(Nc2ccc3ccccc3c2)cc1,–,inactive
Nc1cccnc1,–,inactive
Clc1ccccc1Cl,–,inactive
CCN(CC)C(=S)S,–,inactive
CC(C)Nc1nc(Cl)nc(NC(C)C)n1,–,inactive
Nc1ccc(-c2ccc(N)c(N)c2)cc1N,–,inactive
CC(C)OS(C)(=O)=O,-4.31,–
CCCCOC(=O)c1ccccc1C(=O)O,15.8,–
CCCCCCCCCl,–,inactive
ClCC(Br)CBr (stereo not drawn),-0.592,–
CC(C)C#N,–,inactive
CCCCCON=O,2.7,–
FC(F)(F)c1ccc(Cl)cc1,–,inactive
CON(C)C(=O)Nc1ccc(Cl)cc1,3.32,–
CCCCCCCCC(=O)NCc1ccc(O)c(OC)c1,-2.91,–
COc1c(C(C)(C)C)cc([N+](=O)[O-])c(C)c1[N+](=O)[O-],-2.04,–
Cc1ccc(N)cc1,–,inactive
CCCCCCCCCCCCCCCC[N+](C)(C)C,–,inactive
CCCCCBr,2.79,–
COP(=S)(OC)Oc1ccc(Sc2ccc(OP(=S)(OC)OC)cc2)cc1,–,inactive
CC(=O)CCC(C)=O,-0.047,–
CCOP(=O)(O)OCC (tested in a mixture with another compound),–,inactive
O=[N+]([O-])c1ccc(Cl)c(Cl)c1,-1.3,–
CC(C)(O)C(=O)Nc1ccc([N+](=O)[O-])c(C(F)(F)F)c1,–,inactive
CCCCNC(=O)n1c(NC(=O)OC)nc2ccccc21,–,inactive
CCCCCCCCCCCC(=O)O,–,inactive
OC(Cc1ccccc1Cl)(Cn1cncn1)C1(Cl)CC1 (stereo not drawn),-1.27,–
